From PubChem BioAssay (Tox21)
Records with an inconclusive call do not appear. Calls of active or inactive are those of the source. Calls come from the whole dose curve; as a rule, active = well fitted curve in the direction sought with a large enough effect in the repeat runs; inconclusive = weak or mixed curves; inactive = no such curve, though single readings can be large; an effect the other way counts as inactive or inconclusive.

molecular target: Cytochrome P450 2C9 (Homo sapiens) (UniProt P11712); experiment: Cytochrome P450 Family 2 Subfamily C Member 9 (CYP2C9) small molecule antagonists: luciferase reporter qHTS assay (AID 1671198); details: P450-Glo CYP2C9 enzyme assay, luciferin luminescence; series mostly up to 115 µM
Method in brief: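 Enzyme-substrate mix preincubated with compound 10 min at room temperature; reaction started with NADPH regeneration solution, 1 h 37C. Luminescent luciferin product read after 20 min detection reagent.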
% is set by controls: 0 for no effect and ±100 for the full control effect; potency is the fitted concentration of half-maximal effect.
Note: nearly all actives have a fitted effect of over 50% in size.

Sequence of Cytochrome P450 2C9 (Homo sapiens) (P11712 whole entry, looked up): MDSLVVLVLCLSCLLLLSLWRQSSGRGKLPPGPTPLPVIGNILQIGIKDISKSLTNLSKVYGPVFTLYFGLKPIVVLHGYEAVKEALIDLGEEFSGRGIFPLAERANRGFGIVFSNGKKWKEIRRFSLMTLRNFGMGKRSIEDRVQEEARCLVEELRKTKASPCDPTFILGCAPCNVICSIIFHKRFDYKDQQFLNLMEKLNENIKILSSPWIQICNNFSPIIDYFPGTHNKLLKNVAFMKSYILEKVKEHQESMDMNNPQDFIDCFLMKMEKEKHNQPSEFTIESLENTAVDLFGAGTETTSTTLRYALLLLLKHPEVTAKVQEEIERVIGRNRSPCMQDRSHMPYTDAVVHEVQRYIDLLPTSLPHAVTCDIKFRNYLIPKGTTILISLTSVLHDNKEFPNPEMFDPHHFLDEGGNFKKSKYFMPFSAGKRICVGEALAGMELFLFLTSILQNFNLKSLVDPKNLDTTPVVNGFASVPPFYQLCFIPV

Row | SMILES | Potency | activity change, negative = inhibition
1 | O=[N+]([O-])c1cccc(S(=O)(=O)O)c1 | 32.2 µM (active) | –
2 | COc1cc2nc(N(C)CCCNC(=O)C3CCCO3)nc(N)c2cc1OC (stereo not given) | inactive | –
3 | O=CC1CC=CCC1 (stereo not given) | inactive | –
4 | C/C=C(/C(=C/C)c1ccc(OC(C)=O)cc1)c1ccc(OC(C)=O)cc1 | 7.76 µM (active) | –
5 | Cc1oc(-c2ccccc2)nc1CCOc1cccc2c1ccn2CCC(=O)O | 22.4 µM (active) | –
6 | C/C=C/C(=O)CC | – | -11% [at 23.6 µM] (inactive)
7 | O=C(O)C1(C(=O)O)CCC1.[NH2-].[NH2-].[Pt+2] | 8.71 µM (active) | –
8 | NCc1ccccc1Sc1ccccc1CO | 9.77 µM (active) | –
9 | CC(=O)c1ccc2c(c1)N(CCCN(C)C)c1ccccc1S2 | inactive | –
10 | C[C@H]1C[C@H]2[C@@H]3CCC4=CC(=O)C=C[C@]4(C)[C@@]3(Cl)[C@@H](O)C[C@]2(C)[C@@]1(O)C(=O)CO | 17.4 µM (active) | –
11 | O=C1CCCCCCCCCCCC(=O)OCCO1 | 63.3 µM (active) | –
12 | CN1Cc2cc(C(=O)N3CCC(C4CCNCC4)CC3)ccc2NC(CC(=O)O)C1=O (stereo not given) | inactive | –
13 | Cc1oc2c(NC(=O)c3c(Cl)cccc3Cl)cccc2c1C(C)(C)O | 1.59 µM (active) | –
14 | CCCCCCCCCCCc1ccccc1 | inactive | –
15 | CCCCC(CC)CN1C(=O)C2C3C=CC(C3)C2C1=O (stereo not given) | 7.96 µM (active) | –
16 | C=CCOC(=O)CCC1CCCCC1 | inactive | –
17 | Cc1cc(C(=O)O)ccc1[N+](=O)[O-] | inactive | –
18 | CC(C)(COC(=O)c1ccccc1)COC(=O)c1ccccc1 | 6.33 µM (active) | –
19 | O=C1c2ccccc2S(=O)(=O)N1CCCCN1CCN(c2ncccn2)CC1 | 15.5 µM (active) | –
20 | CCCCCCCC/C=C\CCCCCCCC(=O)OCC | 71 µM (active) | –
21 | C=CC(=O)OCCOCCOCCOCCOC(=O)C=C | inactive | –

molecular target: Cytochrome P450 1A2 (Homo sapiens) (UniProt P05177); experiment: Cytochrome P450 Family 1 Subfamily A Member 2 (CYP1A2) small molecule antagonists: luciferase reporter qHTS assay (AID 1671199); details: P450-Glo CYP1A2 enzyme, luciferin luminescence, 1 h; series mostly up to 53 µM
Method in brief: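 Human CYP1A2 activity measured with a P450-Glo proluciferin substrate; compounds in DMSO preincubated 10 min at room temperature with enzyme-substrate mix, then NADPH regeneration system added for 1 h. Luciferin detection reagent, 20 min, luminescence read.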

Sequence of Cytochrome P450 1A2 (Homo sapiens) (P05177 whole entry, looked up): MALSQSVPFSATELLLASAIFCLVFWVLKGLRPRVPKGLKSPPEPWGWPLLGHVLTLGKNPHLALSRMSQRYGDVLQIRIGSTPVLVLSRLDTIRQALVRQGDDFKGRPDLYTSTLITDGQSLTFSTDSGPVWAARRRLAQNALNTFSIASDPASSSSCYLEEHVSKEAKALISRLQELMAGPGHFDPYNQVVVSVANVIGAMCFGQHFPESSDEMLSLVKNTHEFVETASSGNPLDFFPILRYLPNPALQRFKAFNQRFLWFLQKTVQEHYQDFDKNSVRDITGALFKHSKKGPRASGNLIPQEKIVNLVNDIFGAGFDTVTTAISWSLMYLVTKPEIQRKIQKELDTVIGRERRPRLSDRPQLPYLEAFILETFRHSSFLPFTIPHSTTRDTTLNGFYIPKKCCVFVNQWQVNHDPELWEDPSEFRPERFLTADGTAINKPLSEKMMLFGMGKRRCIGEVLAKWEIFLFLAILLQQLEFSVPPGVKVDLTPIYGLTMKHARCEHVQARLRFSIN

Row | SMILES | Potency
22 | OC[C@H]1O[C@@H](OCCc2ccc(O)cc2)[C@H](O)[C@@H](O)[C@@H]1O | inactive
23 | CCOC(=O)NCCOc1ccc(Oc2ccccc2)cc1 | 11.2 µM (active)
24 | O=[N+]([O-])c1ccc(NCCO)c(OCCO)c1 | 17.9 µM (active)
25 | CCOc1ccc(N=Nc2ccc(/C=C/c3ccc(N=Nc4ccc(OCC)cc4)cc3S(=O)(=O)O)c(S(=O)(=O)O)c2)cc1 | 27.8 µM (active)
26 | Brc1c2ccccc2c(Br)c2ccccc12 | 0.719 µM (active)
27 | CCCCCCCCCc1ccc(OCCOCCO)cc1 | inactive
28 | CCOC(=O)COC(=O)c1cc(Oc2ccc(C(F)(F)F)cc2Cl)ccc1[N+](=O)[O-] | 22.4 µM (active)
29 | CCCCC | 78.4 µM (active)
30 | CC[N+]1(CC)CCC(=C(c2ccccc2)c2ccccc2)C1C (stereo not given) | inactive
31 | CN1CCN(C(c2ccccc2)c2ccccc2)CC1 | inactive
32 | CCN(CC)c1ccc2c(-c3ccccc3C(=O)O)c3ccc(=[N+](CC)CC)cc-3oc2c1 | 35.6 µM (active)
33 | NCCCN1CCOCC1 | inactive
34 | CN1C[C@H]2c3ccccc3Oc3ccc(Cl)cc3[C@@H]2C1 | 7.76 µM (active)
35 | COc1ccc(C(=O)Nc2nc3ccccc3c(NCc3ccccc3)c2C#N)cc1 | 15.9 µM (active)
36 | O=[N+]([O-])c1cccc(S(=O)(=O)O)c1 | 40.5 µM (active)
37 | COc1cc2nc(N(C)CCCNC(=O)C3CCCO3)nc(N)c2cc1OC (stereo not given) | inactive
38 | C/C=C(/C(=C/C)c1ccc(OC(C)=O)cc1)c1ccc(OC(C)=O)cc1 | inactive
39 | Cc1oc(-c2ccccc2)nc1CCOc1cccc2c1ccn2CCC(=O)O | inactive
40 | O=C(O)C1(C(=O)O)CCC1.[NH2-].[NH2-].[Pt+2] | 13.8 µM (active)
41 | CC(=O)c1ccc2c(c1)N(CCCN(C)C)c1ccccc1S2 | 11 µM (active)
42 | C[C@H]1C[C@H]2[C@@H]3CCC4=CC(=O)C=C[C@]4(C)[C@@]3(Cl)[C@@H](O)C[C@]2(C)[C@@]1(O)C(=O)CO | inactive
43 | O=C1CCCCCCCCCCCC(=O)OCCO1 | 39.9 µM (active)
44 | CN1Cc2cc(C(=O)N3CCC(C4CCNCC4)CC3)ccc2NC(CC(=O)O)C1=O (stereo not given) | inactive
45 | Cc1oc2c(NC(=O)c3c(Cl)cccc3Cl)cccc2c1C(C)(C)O | 31.7 µM (active)
46 | CCCCCCCCCCCc1ccccc1 | inactive
47 | CCCCC(CC)CN1C(=O)C2C3C=CC(C3)C2C1=O (stereo not given) | 17.8 µM (active)
48 | C=CCOC(=O)CCC1CCCCC1 | inactive
49 | Cc1cc(C(=O)O)ccc1[N+](=O)[O-] | 40 µM (active)
50 | CC(C)(COC(=O)c1ccccc1)COC(=O)c1ccccc1 | 39.9 µM (active)
51 | O=C1c2ccccc2S(=O)(=O)N1CCCCN1CCN(c2ncccn2)CC1 | inactive

molecular target: Voltage-gated inwardly rectifying potassium channel KCNH2 (Homo sapiens) (UniProt Q12809); experiment: Human Ether-a-go-go-Related Gene (hERG) channel small molecule antagonists: fluorescence cell-based qHTS assay (AID 1671200); details: hERG-U2OS cells, FluxOR thallium flux fluorescence; series mostly up to 76.8 µM;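 for activity change, negative = inhibition: hERG-expressing U2OS cells given a thallium stimulus after FluxOR II dye loading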
Method in brief: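 Thallium served as the potassium surrogate; its influx into dye-loaded U2OS cells carrying the channel was measured by fluorescence over 2 min.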

Sequence of Voltage-gated inwardly rectifying potassium channel KCNH2 (Homo sapiens) (Q12809 whole entry, looked up): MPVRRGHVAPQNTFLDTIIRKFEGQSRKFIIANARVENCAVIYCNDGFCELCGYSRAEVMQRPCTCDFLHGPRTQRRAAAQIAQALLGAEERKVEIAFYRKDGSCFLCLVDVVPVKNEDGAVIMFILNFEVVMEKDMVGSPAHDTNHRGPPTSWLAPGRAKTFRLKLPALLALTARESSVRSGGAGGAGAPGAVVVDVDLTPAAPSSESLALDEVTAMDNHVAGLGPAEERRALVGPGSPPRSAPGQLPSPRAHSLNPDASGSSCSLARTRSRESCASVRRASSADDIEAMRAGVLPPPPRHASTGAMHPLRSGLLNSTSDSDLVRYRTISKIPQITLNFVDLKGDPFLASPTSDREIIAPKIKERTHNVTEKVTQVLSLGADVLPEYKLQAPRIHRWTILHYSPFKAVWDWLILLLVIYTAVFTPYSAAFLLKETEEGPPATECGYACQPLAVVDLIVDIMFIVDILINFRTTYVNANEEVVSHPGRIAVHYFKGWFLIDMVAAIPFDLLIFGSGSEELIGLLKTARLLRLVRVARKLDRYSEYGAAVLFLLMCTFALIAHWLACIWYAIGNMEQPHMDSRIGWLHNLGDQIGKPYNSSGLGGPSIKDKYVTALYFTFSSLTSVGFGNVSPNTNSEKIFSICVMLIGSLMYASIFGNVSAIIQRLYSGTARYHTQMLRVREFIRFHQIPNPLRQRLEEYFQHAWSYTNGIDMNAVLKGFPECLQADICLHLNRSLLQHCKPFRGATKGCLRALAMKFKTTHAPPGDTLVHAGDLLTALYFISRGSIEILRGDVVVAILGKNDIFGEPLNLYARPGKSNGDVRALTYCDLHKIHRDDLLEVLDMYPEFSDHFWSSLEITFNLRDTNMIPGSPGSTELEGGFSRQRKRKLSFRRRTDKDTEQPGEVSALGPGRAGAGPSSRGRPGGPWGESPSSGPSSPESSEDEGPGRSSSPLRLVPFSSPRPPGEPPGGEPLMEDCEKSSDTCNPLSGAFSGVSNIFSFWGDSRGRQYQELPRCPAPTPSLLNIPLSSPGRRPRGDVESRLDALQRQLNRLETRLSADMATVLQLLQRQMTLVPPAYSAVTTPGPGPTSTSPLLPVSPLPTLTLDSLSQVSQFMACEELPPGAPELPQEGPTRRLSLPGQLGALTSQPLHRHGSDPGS

Row | SMILES | Potency | activity change, negative = inhibition
52 | C#C[C@]1(O)CC[C@H]2[C@@H]3CCc4cc(OC5CCCC5)ccc4[C@H]3CC[C@@]21C | inactive | –
53 | CCN(CC)CCOC(=O)C(Cc1cccc2ccccc12)CC1CCCO1 (stereo not given) | 9.52 µM (active) | –
54 | Nc1ccccc1S(=O)(=O)c1ccccc1 | inactive | –
55 | CNCCCCOc1ccccc1Cc1ccccc1 | 3.38 µM (active) | –
56 | O=CC1CC=CCC1 (stereo not given) | inactive | –
57 | C/C=C/C(=O)CC | – | 2.39% [at 15.8 µM] (inactive)
58 | NCc1ccccc1Sc1ccccc1CO | inactive | –
59 | CCCCCCCC/C=C\CCCCCCCC(=O)OCC | inactive | –
60 | C=CC(=O)OCCOCCOCCOCCOC(=O)C=C | inactive | –
